Source: PubChem BioAssay
VACV mCherry inh = inhibitors of vaccinia virus infection (mCherry reporter signal). Vaccinia virus mCherry reporter infection, fluorescence. Potency, µM (top dose mostly 36.5 µM), for inactives: at the top dose activity change, negative = inhibition, most hits filed as inhibitors. 0.63% of 310,000 active; calls by dose curve; tested in A549 cells; further: potency means the concentration at half of the fitted maximal effect; nearly all actives have a fitted effect of over 35% in size
HCMV antiviral = blocks human cytomegalovirus replication | HFF cells, HCMV-luciferase reporter, 72 h; active compounds read low | activity change, negative = inhibition, % at 57.5 µM | 4.5% of 410,000 active | AID 1259415; in the data active means activity change below about -60%; inconclusive means no clear call, values can overlap the other calls; inactive means above about -39%
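Steps: HFFs plated, 16 h 37C; compounds added; HCMV-luciferase added to MOI 1 PFU/cell; 72 h 37C; OneGlo reagent, 5 min room temperature; luminescence read, normalized to controls.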
FMDV antiviral = blocks foot and mouth disease virus. FMDV antiviral cell-based qHTS. 1.2% of 410,000 active. Potency, µM (series often up to 57.9 µM), for inactives: at the highest dose activity change, negative = inhibition, usual class: inhibitors; calls by dose curve; tested in HEK293T cells; further: read-out not given here; potency means the concentration at half of the fitted maximal effect; nearly all actives have a fitted effect of over 45% in size
LASV entry inh = Lassa virus entry inhibition. Lassa virus pseudotype entry inhibition, cell reporter. Potency, µM (titrated, usually from 37.9 µM), for inactives: top-dose activity change, negative = inhibition, hits mostly inhibitors. 1.2% of 300,000 active. AID 540256; calls by dose curve; tested in HEK293 cells; further: potency means the concentration at half of the fitted maximal effect; nearly all actives have a fitted effect of over 50% in size
MARV entry inh = Marburg virus entry inhibition. Marburg virus pseudotyped entry inhibition, cell reporter. Potency, µM (doses to about 37.8 µM), inactives show at the highest dose activity change, negative = inhibition, usual class: inhibitors. 1.8% of 300,000 active; calls by dose curve; tested in HEK293 cells; further: potency means the concentration at half of the fitted maximal effect
VACV Venus inh = vaccinia inhibition (Venus reporter); 0.46% of 330,000 active; Potency, µM (doses to about 36.5 µM), for the others: at the top dose activity change, negative = inhibition, actives largely listed as inhibitors; Vaccinia virus Venus reporter expression, fluorescence; calls by dose curve; tested in A549 cells; further: potency means the concentration at half of the fitted maximal effect; nearly all actives have a fitted effect of over 30% in size
* hit, by the source's call; i = inactive; ? = inconclusive; . = no result shown; ! = a repeat was not active; [ ] = another dose, or the depositor's remark. Only some compounds are listed: those with a hit (about 6.5% of all), similar ones and a draw of the others. On the % scale 0 is the no-effect control and ±100 the full control effect.

SMILES	VACV mCherry inh	HCMV antiviral	FMDV antiviral	LASV entry inh	MARV entry inh	VACV Venus inh
NC(=O)CC(NC(=O)Cc1ccc(Br)cc1)c1ccc(N2CCC(Br)CC2)c([N+](=O)[O-])c1 (configuration not stated)	i	-4	-23%	.	.	?
O=C(OCC(=O)c1ccc([N+](=O)[O-])cc1)/C(=C/c1ccc(Cl)cc1)NC(=O)c1ccccc1	-1%	-65*	0%	6%	2%	-15%
CCCCN=C[C@]12CCC(O)CC1(O)CCC1[C@@H]2CC[C@]2(C)[C@H](C3C=CC(=O)O3)CCC12O (some centres not stated)	0.32µM*	-97*	-24%	?	3.5µM*	0.32µM*
O=C(COC(=O)c1cc([N+](=O)[O-])ccc1N1CCOCC1)Nc1cccc(F)c1	.	-4	40µM*	.	.	.
COc1cccc(C2C(C#N)=C(N)OC3=C2C(=O)CC(c2ccco2)C3)c1OCc1ccc(F)cc1 (configuration not stated)	-28%	-5	-4%	?	16µM*!	-11%
CSc1ccc(/C=N/NC(=O)c2sccc2C)cc1	-2%	102	-6%	?	10µM*	-19%
Cc1cnc(NC(=O)c2sc3ccccc3c2Cl)s1	i	-14	-54%	?	?	-7%
COCC1CCN(C(=O)c2oc3c(F)cccc3c2C)C1 (configuration not stated)	.	12	32%	.	.	.
COc1ccc(-c2cc(C(F)(F)F)nc(S(=O)(=O)CCCC(=O)Nc3cc(C)on3)n2)cc1OC	-21%	47	13µM*	?	?	-20%
O=C(Nc1ccc(Cl)cc1)Nc1ccc(N2CCCC2)c(S(=O)(=O)Nc2ccccc2Cl)c1	?	-99*	-9%	5µM*	1.6µM*	?
C[n+]1c(-c2ccccc2)cc(CCCCc2cc(-c3ccccc3)[n+](C)c(-c3ccccc3)c2)cc1-c1ccccc1	1%	-98*	?	-19%	?	3%
COc1cc(-c2nc(C(N)=O)c3c(n2)n(-c2cccc(C)c2)c(=O)n3C)cc(OC)c1OC	-1%	2	-17%	13%[46.1 µM]	.	-3%
Cn1nc(C(F)(F)F)c(-c2ccc(Br)cc2)c1NC(=O)Nc1ccc(F)cc1F	-5%	-92*	-25%	?	?	?
CCOC(=O)[C@]12Cc3cc(Cl)ccc3[C@H]1N(Cc1ccccc1)C(=O)c1cc(OC)ccc12	?	-106*	8.9µM*	.	.	?
Cc1ccc(NC(=S)NC(NC(=O)c2ccccc2C)C(Cl)(Cl)Cl)c(C)c1 (configuration not stated)	.	-26	-26%	?	23µM*	.
O=C(NNc1ccnc2cc(Cl)ccc12)C1CCCCC1	-1%	-82*	?	-4%	?	-10%
CCCCCc1ccc(-c2cn(CCCOCc3ccccc3)nn2)cc1	-16%	-13	0%	.	.	-13%
NC(=S)N/N=C1\CCOc2ccc(F)cc21	1.8µM*	-2	-16%	?	10%[46.1 µM]	0.89µM*
O=C(O)CN1C(=O)C=CC1=O	-11%	30	-12%	.	.	-8%
Cc1ccc2cc(C=C(C#N)C#N)c(Cl)nc2c1	-19%	31	32µM*	1%	-1%	24%
COc1c(C)cccc1C(=O)Nc1cccc2ccc(C)nc12	-10%	8	-16%	?	4%[46.1 µM]	-3%
CCN(C1=NS(=O)(=O)c2ccccc21)N(CC)S(=O)(=O)c1ccc(C)cc1	.	-69*	?	.	.	.
CCN(Cc1ccncc1)Cc1ccc2c(c1)CN(C(=O)c1cccc(-n3nc(C)cc3C)c1)CCO2	-11%	.	-1%	.	.	-2%
CCOc1cc(/C=N/NC(=O)COc2ccc(Cl)cc2)ccc1OS(=O)(=O)c1ccccc1	?	33	-24%	?	6.5µM*	?
O/N=C(/C[n+]1ccsc1)c1ccc(I)cc1	-7%	.	.	.	.	?
SMILES	VACV mCherry inh	HCMV antiviral	FMDV antiviral	LASV entry inh	MARV entry inh	VACV Venus inh
CSc1ccccc1NC(=O)c1cc(S(=O)(=O)N(C)C)ccc1N1CCCC1	-11%	-31	-25%	-10%	-2%	-11%
CCn1ccc(=N)cc1	.	19	-14%	-10%	4%[46.1 µM]	-19%
Cc1cc(/C=C/c2ccnc3ccccc23)ccc1N	-26%	.	.	.	.	-6%
CCCCCc1ccc(OCCCC[n+]2cccc(C)c2)c(CCCCC)c1	?	-102*	?	?	?	?
O=[N+]([O-])c1ccc2nc(-c3ccncc3)[nH]c2c1	.	72	49%	.	.	.
COc1ccc(S(=O)(=O)N2CCCCC2)cc1NC(=O)Cc1sc(C)nc1-c1ccc(F)cc1	-2%	-65*	-16%	?	?	-14%
CC1(C)CC(=O)C2=C(C1)N1C(=C(C#N)C2c2ccccc2Cl)N=C(N)c2ccccc21 (configuration not stated)	-10%	7	?	-25%	?	-15%
CN1C(=O)/C(=C\c2ccncc2)SC1=Nc1ccccc1	?	-67*	?	?	?	-22%
O=C(/C=C/c1ccccn1)NCC1Cc2cccc(-c3ncccn3)c2O1 (configuration not stated)	0%	.	-13%	.	.	-16%
CC1=C(C#N)C(c2cccnc2)C2=C(N1)c1ccccc1C2=O (configuration not stated)	-12%	-28	-14%	19%	2%	-2%
Cc1nn(C(C)C(=O)c2cccc(Cl)c2)c(C)c1[N+](=O)[O-] (configuration not stated)	?	-7	-12%	5%	3%[46.1 µM]	5%
Cc1cccn2c(=O)cc(COc3ccc(NC(=O)C(C)C)cc3)nc12	-11%	-22	-24%	-5%[46.1 µM]	.	-12%
CC(C)C(=O)Nc1ccc2nc(SCC(=O)N3CCc4ccccc43)sc2c1	-4%	-11	35µM*	-6%[46.1 µM]	-19%[46.1 µM]	-2%
COc1ccccc1NC(=O)Cc1csc(NC(=O)c2ccccc2)n1	.	-69*	?	?	-28%	.
CC(C)N1C(=O)/C(=C\c2nc3ccccc3c(=O)[nH]2)c2ccccc21	-11%	77	40µM*	?	?	-6%
O=C(O)c1ccc(N/N=C/c2cn(Cc3ccc(F)cc3)c3ccccc23)cc1	.	-21	?	.	1%	.
CCN1CCN(c2ccc(NC(=O)c3ccc([N+](=O)[O-])o3)cc2Cl)CC1	11µM*	-96*	44%	?	?	?
Cc1csc(C)[n+]1CCC1CCCCC1	-22%	.	.	.	.	?
COc1ccc(Nc2c3c(nc4ccc(NC(=O)/C=C/c5cccc(OC)c5OC)cc24)CCCC3)cc1OC	?	-97*	?	?	?	?
Oc1cc(-c2cccnc2)cc2cccnc12	.	-94*	-18%	.	.	.
COc1cccc(OC)c1CN1CCCC(C(=O)c2ccccc2SC)C1 (configuration not stated)	-8%	?	-14%	?	6.3µM*	-9%
COC(=O)CC1OC1[C@H](C)[C@@H](OC)C(C)C (some centres not stated)	.	.	.	?	-15%[14.2 µM]	.
